This is one part of the list. Activity calls are given as the source filed them.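 Rule for the calls, unless noted: active = inhibition above the hit cutoff computed for the primary STAT3 screen (cut at about 44% in these data); inactive = the rest.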
How the values were obtained:
[1] = STAT3 reporter inhibitors, retest of hits, confirmation, U3A cells, luciferase, luminescence (AID 1265); settings: IL-6 STAT3 luciferase reporter, at 5.7 µM, stronger effect = higher value, cell line lacks STAT1;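 note: 0% = IL-6 plus DMSO and 100% = IL-6 plus nifuroxazide control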
[2] = NF-kB reporter inhibitors in human cells, confirmation, counter-screen for STAT3 inhibitor project, cell-based, HEK293T, luciferase, TNF-alpha stimulus (AID 1308;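 active = inhibition above the mean of solvent-only control wells plus 3 SD, cutoff set per campaign, cut at about 13% in these data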;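 note: 0% = TNF-alpha with DMSO and 100% = TNF-alpha with MG high control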); settings: TNF-alpha induced, at 5.7 µM, stronger effect = higher value
[3] = STAT1 reporter inhibitors, IFN-gamma induced, confirmation, counter-screen for STAT3 inhibitor project, cell-based, NIH 3T3, luciferase luminescence (AID 1317;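 active = inhibition above the mean plus 3 SD of solvent-only control wells, limit set per screening run, cut at about 16% in these data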;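 note: 0% = DMSO with IFN-gamma and 100% = nifuroxazide control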); settings: NIH 3T3 STAT1-luciferase reporter, at 5.7 µM, stronger effect = higher value
[4] = StAR promoter reporter inhibitors, counter-screen for LRH-1 inverse agonist project, cell-based, luminescence, high throughput (AID 651611; in the data active = inhibition above about 28%); settings: StAR promoter luciferase reporter counterscreen, at 3.6 µM, stronger effect = higher value
[5] = molecular target: Nuclear receptor subfamily 5 group A member 2 (Homo sapiens) (UniProt O00482); test: LRH-1 (NR5A2) inverse agonists, retest, confirmation, cell-based, luminescence (AID 651613; in the data active = inhibition above about 42%;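 note: HEK293T cells co-transfected with LRH-1 and StAR promoter luciferase reporter; 0% = vehicle wells and 100% = parental cells lacking receptor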); settings: cell-based LRH-1 luciferase reporter, inverse agonism; at 3.6 µM; stronger effect = higher value
[6] = molecular target: Steroidogenic factor 1 (Homo sapiens) (UniProt Q13285); test: SF1 (NR5A1) inverse agonists, counter-screen for LRH-1 inverse agonist project, cell-based, luminescence, high throughput (AID 651614; in the data active = inhibition above about 44%;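 note: cells cotransfected with StAR promoter reporter and SF1 expression vector; 0% = vehicle on cells with receptor and 100% = vehicle on cells lacking receptor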); settings: cell-based SF1 luciferase reporter, at 3.6 µM, stronger effect = higher value
[7] = VP16 transactivation reporter inhibitors, counter-screen for LRH-1 inverse agonist project, cell-based, luminescence, high throughput (AID 651615; in the data active = inhibition above about 33%); settings: Gal4-VP16 luciferase reporter cells, at 3.6 µM, stronger effect = higher value
[8] = Gal4-VP16 luciferase reporter inhibitors, counter-screen for COUP-TFII antagonist project, cell-based, luminescence, HEK293 (AID 687007; in the data active = inhibition above about 13%); settings: at 8.5 µM, stronger effect = higher value
[9] = molecular target: COUP transcription factor 2 (Homo sapiens) (UniProt P24468); test: NR2F2 transcriptional activity inhibitors, confirmation, cell-based, luciferase reporter, HEK293, triplicate (AID 687008;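 active = mean inhibition over three repeats above a set limit taken from the earlier primary screen, cut at about 38% in these data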;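 note: 100% = cells given the luciferase reporter alone without the COUP-TF2 vector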); settings: HEK293 NGFI-A luciferase reporter, luminescence; at 8.5 µM; stronger effect = higher value
[10] = molecular target: Oxysterols receptor LXR-beta (Homo sapiens) (UniProt P55055); test: LXR agonists, Gal4 luciferase reporter, confirmation, counter-screen for hcDAF-12 agonist project, cell-based, luminescence, HEK293, H. contortus campaign (AID 743027;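 active = mean percent activation of the reporter above a cutoff set as the average over tested compounds plus their standard deviation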); settings: HEK293 Gal4-LXR tk-luc reporter, 24 h, at 6.8 µM, stronger effect = higher value, normalized: DMSO 0%, positive control 100%
[11] = system: Nuclear hormone receptor DAF-12 (Haemonchus contortus); test: H. contortus DAF-12 receptor agonists, confirmation, cell-based, luminescence, HEK293, lit1-tk-luc, triplicate (AID 743032;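 active = mean activation across triplicate tests above the threshold derived from the earlier primary screen, cut at about 5.5% in these data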;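 note: 0% = DMSO only wells and 100% = 3 µM Δ7-dafachronic acid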); settings: HEK293 hcDAF-12 lit1-tk-luc reporter, at 6.8 µM, stronger effect = higher value, % of Δ7-dafachronic acid response
[12] = molecular target: Peroxisome proliferator-activated receptor gamma (Homo sapiens) (UniProt P37231); test: agonists of PPARgamma SRC-2 coactivator recruitment, confirmation, biochemical, HTS (AID 1297; in the data active = activation above about 22%;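 note: 0% = vehicle alone and 100% = reference agonist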); settings: biochemical SRC-2 recruitment by PPARgamma; at 8 µM; stronger effect = higher value
[13] = molecular target: Peroxisome proliferator-activated receptor gamma (Homo sapiens) (UniProt P37231); test: PPARgamma agonists recruiting SRC-1 coactivator, confirmation, biochemical (AID 1300; in the data active = activation above about 20%;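 note: 0% = vehicle wells and 100% = reference agonist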); settings: PPARgamma–SRC-1 coactivator recruitment biochemical assay; at 8 µM; stronger effect = higher value
[14] = molecular target: Peroxisome proliferator-activated receptor gamma (Homo sapiens) + Nuclear receptor coactivator 3 (Homo sapiens) (UniProt P37231+Q9Y6Q9); test: PPARgamma-driven SRC-3 coactivator recruitment agonists, confirmation, biochemical (AID 1301; in the data active = activation above about 24%;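 note: 0% = vehicle wells and 100% = reference agonist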); settings: biochemical PPARgamma-SRC-3 coactivator recruitment, agonist mode; at 8 µM; stronger effect = higher value
[15] = system: DAF-12 nuclear receptor (Heterodera glycines), GAL4-LBD fusion; test: H. glycines DAF-12 receptor agonists, confirmation, cell-based, luminescence, HEK293, GAL4-LBD fusion (AID 743050;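 active = mean activation over triplicate wells above the hit cutoff derived from the earlier primary screen, cut at about 11% in these data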;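 note: 0% = DMSO low control and 100% = 2 mM sodium butyrate high control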); settings: HEK293 GAL4-hgDAF12 luciferase reporter, agonist mode; at 6.8 µM; stronger effect = higher value; percent of butyrate response
[16] = molecular target: Oxysterols receptor LXR-beta (Homo sapiens) (UniProt P55055); test: LXR agonists, Gal4 luciferase reporter, confirmation, counter-screen for hgDAF-12 agonist project, cell-based, luminescence, HEK293, H. glycines campaign (AID 743051;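 active = mean activation of the triplicate above a set limit carried over from the primary screen, none filed active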); settings: 24 h, at 6.8 µM, stronger effect = higher value
[17] = molecular target: Photoreceptor-specific nuclear receptor (Homo sapiens) (UniProt Q9Y5X4); test: NR2E3 agonist confirmation in cells, cell-based, luminescence, CHO-S two-hybrid (AID 624378;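 active = average inhibition above a cutoff equal to the mean inhibition of all tested compounds plus one SD, cut at about 70% in these data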;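 note: 0% = DMSO in NR2E3 cells and 100% = DMSO in cells lacking NR2E3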); settings: CHO-S mammalian two-hybrid NR2E3-NCOR, luciferase luminescence; at 3.98 µM; stronger effect = higher value
[18] = GAL4-VP16 reporter modulators, confirmation, counter-screen for NR2E3 agonist project, cell-based, luminescence, CHO-S, high throughput (AID 624379;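 active = mean inhibition above a cutoff equal to the average over all tested compounds plus one standard deviation, cut at about 70% in these data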;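 note: luciferase from a UAS reporter driven by GAL4-VP16 transactivation; 0% = DMSO with VP16-transfected cells and 100% = DMSO with cells lacking VP16; higher means less reporter light so more repression of VP16 activity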); settings: CHO-S GAL4-VP16 luciferase reporter, at 3.98 µM, stronger effect = higher value
[19] = molecular target: Nuclear receptor coactivator 1 (Homo sapiens) (UniProt Q15788); test: SRC1 coactivator transcriptional activity inhibitors, confirmation, cell-based, luminescence, quadruplicate (AID 588820;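 active = mean inhibition above 46.68%, the untreated control wells mean plus 3 SD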;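 note: 0% = DMSO wells and 100% = gossypol 36 µM treated wells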); settings: HEK293 GAL4-SRC1 luciferase reporter, at 3.6 µM, stronger effect = higher value
[20] = VP16 transactivation inhibitors, counter-screen for SRC1 inhibitor project, cell-based, luminescence, high throughput (AID 588824; in the data active = inhibition above about 25%); settings: cell-based VP16 transactivation luciferase luminescence; at 3.6 µM; stronger effect = higher value
[21] = molecular target: Receptor-interacting serine/threonine-protein kinase 2 (Homo sapiens) (UniProt O43353); test: NOD2-RIPK2 binding disruptors, retest, confirmation, fluorescence, CHO cells, BLA complementation, triplicate (AID 624370;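 active = mean inhibition across replicates above a set limit taken from the earlier primary screen, cut at about 21% in these data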;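 note: 0% = DMSO-only wells and the high end = clavulanate BLA-blocked wells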); settings: CCF4 FRET, at 4.98 µM, stronger effect = higher value
[22] = beta-lactamase reporter inhibitors in CHO cells, confirmation, artefact control for NOD2-RIPK2 interaction inhibitor project, cell-based, CHO-K1 CMV-bla, CCF4 FRET, fluorescence (AID 624371;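 active = mean inhibition above the low-control mean inhibition plus three low-control SD, cut at about 11% in these data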;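 note: 0% = DMSO only wells and 100% = clavulanate high control wells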); settings: CCF4 FRET ratio, counterscreen, at 4.98 µM, stronger effect = higher value
[23] = molecular target: Galanin receptor type 2 (Homo sapiens) (UniProt O43603); test: GALR2 antagonists, retest of hits, confirmation, cell-based (AID 866; in the data active = inhibition above about 27%;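 note: cells stimulated with galanin at about its EC80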); settings: GALR2-expressing cells, antagonist mode, at 4 µM, stronger effect = higher value
[24] = inhibitors of NFAT-driven beta-lactamase reporter, confirmation, counter-screen for GALR2 antagonist project, CHO NFAT-bla cells, FRET readout (AID 867;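 active = inhibition above the mean inhibition across tested compounds plus 3 SD, cut at about 27% in these data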;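 note: 0% = 500 nM thapsigargin stimulated wells and 100% = unstimulated BSA only wells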); settings: thapsigargin-stimulated, at 4.2 µM, stronger effect = higher value

Sequence of COUP transcription factor 2 (Homo sapiens) (P24468 whole entry, looked up, the tested form may be a part): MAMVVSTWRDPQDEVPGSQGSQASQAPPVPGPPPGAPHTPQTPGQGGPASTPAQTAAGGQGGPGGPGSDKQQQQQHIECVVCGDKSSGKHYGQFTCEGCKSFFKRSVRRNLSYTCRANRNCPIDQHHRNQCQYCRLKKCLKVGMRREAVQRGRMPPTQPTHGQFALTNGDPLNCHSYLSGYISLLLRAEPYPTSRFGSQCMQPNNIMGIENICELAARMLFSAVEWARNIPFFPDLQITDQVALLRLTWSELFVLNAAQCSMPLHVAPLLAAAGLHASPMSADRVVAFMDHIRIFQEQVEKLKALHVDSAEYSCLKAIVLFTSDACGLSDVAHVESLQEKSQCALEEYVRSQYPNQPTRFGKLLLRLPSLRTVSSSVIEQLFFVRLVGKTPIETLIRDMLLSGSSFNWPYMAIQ
Sequence of Photoreceptor-specific nuclear receptor (Homo sapiens) (Q9Y5X4 whole entry, looked up, the tested form may be a part): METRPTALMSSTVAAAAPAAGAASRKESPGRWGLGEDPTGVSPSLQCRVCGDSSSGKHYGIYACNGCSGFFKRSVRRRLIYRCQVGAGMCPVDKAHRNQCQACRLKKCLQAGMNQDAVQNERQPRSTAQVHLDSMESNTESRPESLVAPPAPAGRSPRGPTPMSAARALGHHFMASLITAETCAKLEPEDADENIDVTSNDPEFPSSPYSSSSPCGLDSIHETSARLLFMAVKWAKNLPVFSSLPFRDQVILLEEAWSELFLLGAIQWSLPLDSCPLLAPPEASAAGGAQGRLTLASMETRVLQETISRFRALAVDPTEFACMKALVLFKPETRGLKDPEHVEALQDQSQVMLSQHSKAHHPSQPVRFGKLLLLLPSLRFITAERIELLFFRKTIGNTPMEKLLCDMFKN
Sequence of Oxysterols receptor LXR-beta (Homo sapiens) (P55055 whole entry, looked up, the tested form may be a part): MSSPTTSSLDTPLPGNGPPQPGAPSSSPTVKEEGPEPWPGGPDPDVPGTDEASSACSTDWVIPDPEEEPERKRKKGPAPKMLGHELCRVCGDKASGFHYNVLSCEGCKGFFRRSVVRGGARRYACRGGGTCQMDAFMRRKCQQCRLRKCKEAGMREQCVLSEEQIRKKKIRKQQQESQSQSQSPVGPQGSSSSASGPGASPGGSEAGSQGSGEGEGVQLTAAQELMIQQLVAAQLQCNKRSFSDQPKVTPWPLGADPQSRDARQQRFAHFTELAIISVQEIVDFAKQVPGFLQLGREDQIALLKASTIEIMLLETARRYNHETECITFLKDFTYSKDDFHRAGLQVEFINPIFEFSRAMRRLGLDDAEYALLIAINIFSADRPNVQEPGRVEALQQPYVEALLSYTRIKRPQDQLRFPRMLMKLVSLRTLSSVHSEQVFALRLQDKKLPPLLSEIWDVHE
Sequence of Peroxisome proliferator-activated receptor gamma (Homo sapiens) (P37231 whole entry, looked up): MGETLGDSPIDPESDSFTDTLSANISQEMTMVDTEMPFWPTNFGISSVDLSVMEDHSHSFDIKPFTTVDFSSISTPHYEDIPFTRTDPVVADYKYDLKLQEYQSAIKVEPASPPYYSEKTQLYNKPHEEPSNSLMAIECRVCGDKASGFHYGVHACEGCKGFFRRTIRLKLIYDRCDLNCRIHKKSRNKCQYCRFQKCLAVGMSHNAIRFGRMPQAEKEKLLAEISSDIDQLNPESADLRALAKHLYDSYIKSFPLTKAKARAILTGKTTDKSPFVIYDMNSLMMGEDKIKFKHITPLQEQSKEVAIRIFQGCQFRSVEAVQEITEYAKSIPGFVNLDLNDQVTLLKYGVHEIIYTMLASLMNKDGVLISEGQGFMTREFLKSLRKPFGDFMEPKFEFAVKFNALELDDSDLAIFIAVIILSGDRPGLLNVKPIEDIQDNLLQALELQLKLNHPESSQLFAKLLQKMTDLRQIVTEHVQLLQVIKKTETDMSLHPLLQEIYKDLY
Sequence of Nuclear receptor subfamily 5 group A member 2 (Homo sapiens) (O00482 whole entry, looked up): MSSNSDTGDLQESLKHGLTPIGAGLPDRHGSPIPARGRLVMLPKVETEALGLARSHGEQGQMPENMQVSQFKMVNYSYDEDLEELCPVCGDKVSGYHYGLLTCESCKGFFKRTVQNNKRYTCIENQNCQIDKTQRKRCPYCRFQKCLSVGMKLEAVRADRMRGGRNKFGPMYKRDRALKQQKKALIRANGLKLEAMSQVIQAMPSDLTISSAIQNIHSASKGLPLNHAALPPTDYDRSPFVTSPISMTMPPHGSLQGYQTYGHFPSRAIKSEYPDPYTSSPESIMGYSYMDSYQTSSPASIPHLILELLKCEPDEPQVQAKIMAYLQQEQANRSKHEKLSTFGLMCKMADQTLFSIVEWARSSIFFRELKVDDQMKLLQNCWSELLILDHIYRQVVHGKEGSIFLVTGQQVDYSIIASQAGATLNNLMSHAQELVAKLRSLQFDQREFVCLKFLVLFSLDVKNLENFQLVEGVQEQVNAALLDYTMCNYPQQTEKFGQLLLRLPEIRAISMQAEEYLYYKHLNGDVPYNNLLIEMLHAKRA
Sequence of Steroidogenic factor 1 (Homo sapiens) (Q13285 whole entry, looked up, the tested form may be a part): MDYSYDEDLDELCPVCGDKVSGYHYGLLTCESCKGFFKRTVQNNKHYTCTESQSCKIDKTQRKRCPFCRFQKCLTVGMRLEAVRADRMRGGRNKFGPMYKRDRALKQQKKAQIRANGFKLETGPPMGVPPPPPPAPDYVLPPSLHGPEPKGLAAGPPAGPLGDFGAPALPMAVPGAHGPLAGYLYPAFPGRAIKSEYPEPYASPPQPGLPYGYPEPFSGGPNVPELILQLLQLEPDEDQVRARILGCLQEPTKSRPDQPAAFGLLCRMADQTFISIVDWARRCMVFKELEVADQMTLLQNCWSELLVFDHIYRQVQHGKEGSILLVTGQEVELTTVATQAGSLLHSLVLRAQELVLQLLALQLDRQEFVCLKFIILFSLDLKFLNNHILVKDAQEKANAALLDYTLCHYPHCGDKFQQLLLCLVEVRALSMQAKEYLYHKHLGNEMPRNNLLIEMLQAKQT
Sequence of Peroxisome proliferator-activated receptor gamma (Homo sapiens) + Nuclear receptor coactivator 3 (Homo sapiens) (P37231 whole entry, looked up, the tested form may be a part): as the sequence (P37231 whole entry, looked up) above
Sequence of Peroxisome proliferator-activated receptor gamma (Homo sapiens) + Nuclear receptor coactivator 3 (Homo sapiens) (Q9Y6Q9 whole entry, looked up, the tested form may be a part): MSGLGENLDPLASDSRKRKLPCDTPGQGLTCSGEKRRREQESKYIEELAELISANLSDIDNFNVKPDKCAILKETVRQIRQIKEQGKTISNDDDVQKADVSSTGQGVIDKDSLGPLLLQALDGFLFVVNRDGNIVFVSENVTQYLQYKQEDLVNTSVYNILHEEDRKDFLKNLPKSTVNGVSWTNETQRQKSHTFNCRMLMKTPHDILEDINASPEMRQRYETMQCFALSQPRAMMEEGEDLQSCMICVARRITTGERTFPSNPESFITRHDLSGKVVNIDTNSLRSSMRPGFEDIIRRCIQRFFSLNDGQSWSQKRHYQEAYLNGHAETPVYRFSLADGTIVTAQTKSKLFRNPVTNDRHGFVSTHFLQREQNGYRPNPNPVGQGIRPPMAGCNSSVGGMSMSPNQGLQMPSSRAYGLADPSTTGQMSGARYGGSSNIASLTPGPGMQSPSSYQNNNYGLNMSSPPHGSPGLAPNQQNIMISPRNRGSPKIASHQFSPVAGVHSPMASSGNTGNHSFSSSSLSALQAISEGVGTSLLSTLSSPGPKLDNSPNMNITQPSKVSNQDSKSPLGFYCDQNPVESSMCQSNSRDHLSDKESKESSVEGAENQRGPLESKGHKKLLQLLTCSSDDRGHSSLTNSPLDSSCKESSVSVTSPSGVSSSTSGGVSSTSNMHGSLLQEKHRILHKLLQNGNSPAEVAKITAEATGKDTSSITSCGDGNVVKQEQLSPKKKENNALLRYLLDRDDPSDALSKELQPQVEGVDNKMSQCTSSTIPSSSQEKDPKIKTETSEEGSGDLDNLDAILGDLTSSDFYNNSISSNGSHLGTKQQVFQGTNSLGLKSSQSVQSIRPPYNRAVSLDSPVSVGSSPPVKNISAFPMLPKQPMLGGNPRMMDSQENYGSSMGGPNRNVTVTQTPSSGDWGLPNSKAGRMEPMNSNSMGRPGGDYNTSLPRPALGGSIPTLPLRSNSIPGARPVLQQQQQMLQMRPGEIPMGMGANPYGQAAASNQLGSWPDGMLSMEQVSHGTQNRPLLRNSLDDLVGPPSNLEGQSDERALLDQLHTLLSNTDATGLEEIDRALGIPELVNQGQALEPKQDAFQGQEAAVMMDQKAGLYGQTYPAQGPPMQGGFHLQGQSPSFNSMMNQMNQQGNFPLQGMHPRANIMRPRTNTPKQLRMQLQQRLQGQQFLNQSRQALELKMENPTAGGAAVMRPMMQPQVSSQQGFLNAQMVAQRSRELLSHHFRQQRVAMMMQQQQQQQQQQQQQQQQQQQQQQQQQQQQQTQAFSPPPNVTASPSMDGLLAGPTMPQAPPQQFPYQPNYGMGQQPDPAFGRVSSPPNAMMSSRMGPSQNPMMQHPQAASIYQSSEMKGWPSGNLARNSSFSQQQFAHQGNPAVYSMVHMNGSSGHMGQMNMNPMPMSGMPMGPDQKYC

O=C(Nc1ccc(CSc2ccccc2)cc1)c1ccc(CN2CCOCC2)cc1
inactive: inhibition [3] 10.4% | inhibition [8] -2.4%
active: inhibition [1] 83.7% | inhibition [2] 33.3% | inhibition [4] 28.7% | inhibition [5] 65.5% | inhibition [6] 63% | inhibition [7] 54.8% | inhibition [9] 65.8%

Cc1csc(SCC(=O)Nc2sccc2C#N)n1
inactive: inhibition [1] 7.4% | inhibition [2] -23.8% | inhibition [3] -80.2% | activation [10] 1.59%
active: activation [11] 10.3%

COC(=O)Cn1cc(C(=O)c2cccs2)c2ccccc21
inactive: activation [12] -2.1% | activation [13] 0.95% | activation [14] 0.74%

O=C(Nc1ccn(Cc2ccccc2)n1)c1n[nH]c([N+](=O)[O-])c1Cl
inactive: inhibition [1] 12.7% | inhibition [2] -0.1% | inhibition [3] -63.1% | activation [16] 0.82%
active: activation [15] 11.6%

Cn1c(CN2CCOCC2)nc2cc(NC(=O)c3ccc(Cl)cc3)ccc21
inactive: inhibition [3] -12% | inhibition [8] -24.2% | inhibition [9] 24.5%
active: inhibition [1] 65% | inhibition [2] 16.1%

O=C(Nc1nc(-c2ccc3c(c2)OCO3)cs1)c1ccncc1
inactive: inhibition [2] 11.5% | inhibition [3] 6.97% | inhibition [8] -26.7%
active: inhibition [1] 49.5% | inhibition [9] 50.7%

CCCOC(=O)c1[nH]c2c(c1C)C(=O)CC(c1cc(OC)c(OC)c(OC)c1)C2 (stereo not drawn)
active: inhibition [1] 61% | inhibition [2] 29% | inhibition [3] 25.8% | inhibition [17] 73.9% | inhibition [4] 29% | inhibition [5] 54.7% | inhibition [6] 54.1% | inhibition [7] 41% | inhibition [9] 49.6%
inactive: inhibition [18] 65% | inhibition [8] 6.54%

COc1ccc(S(=O)(=O)Nc2ccc3oc(C)c(C(C)=O)c3c2)cc1
inactive: inhibition [1] 32.3% | inhibition [8] 1.7% | inhibition [9] 20.7%
active: inhibition [2] 13.4% | inhibition [3] 20.4% | inhibition [17] 93% | inhibition [18] 79.4%

CN(Cc1cccnc1)C(=O)c1cc(COc2ccc3ncccc3c2)on1
active: inhibition [1] 75.9% | inhibition [2] 25.1% | inhibition [3] 27.1% | inhibition [20] 26.4% | inhibition [17] 89.1% | inhibition [18] 78.8% | inhibition [9] 59%
inactive: inhibition [19] -14.7% | inhibition [8] 0.64%

COc1ccccc1Oc1ccc(S(=O)(=O)Nc2cccnc2)cc1
active: inhibition [17] 95.5% | inhibition [18] 75.8%
inactive: inhibition [1] 33% | inhibition [2] 5.8% | inhibition [3] 8.77%

CCCc1ccc(-c2csc(NC(=O)Cc3cccs3)n2)cc1
active: inhibition [21] 32.7% | inhibition [22] 31.1%
inactive: inhibition [1] 34.2% | inhibition [2] 4.13% | inhibition [3] 4.43% | inhibition [8] -25% | inhibition [9] 15.2%

CCOc1ccc(-c2nnc(-c3ccco3)o2)cc1
inactive: inhibition [3] -56.6% | activation [16] 0.7%
active: inhibition [1] 43.7% | inhibition [2] 13.6% | activation [15] 15.5%

COc1ccc(Nc2ncc(F)c(N3CCOCC3)n2)cc1
inactive: inhibition [1] 3.37% | inhibition [2] -21.5% | inhibition [3] -107% | activation [16] 1%
active: activation [15] 16.1%

Cc1ccc(F)cc1NC(=O)Cc1nn(C)c(=O)c2ccccc12
inactive: inhibition [24] 12.4% | inhibition [17] 65.1% | inhibition [18] 61.5% | inhibition [8] 9%
active: inhibition [23] 33.5% | inhibition [1] 51.9% | inhibition [2] 16.1% | inhibition [3] 21.2% | inhibition [9] 48.1%

CCc1ccc2oc(-c3ccc(N)cc3)nc2c1
inactive: inhibition [1] 36.1% | inhibition [3] -84.8% | activation [10] 1.54% | activation [16] 1.35%
active: inhibition [2] 13.1% | activation [11] 10.2% | activation [15] 18.3%

CCCOc1ccc(C(=O)NCCc2ccccc2)cc1
inactive: inhibition [1] 11.6% | inhibition [2] -7.27% | inhibition [3] -61.1% | activation [10] 1.59% | activation [16] 0.6%
active: activation [11] 7.43% | activation [15] 14.1%

COc1cccc(-c2nc3cc(C)ccc3o2)c1
active: activation [11] 16.7%
inactive: inhibition [1] 1.5% | inhibition [2] -23.8% | inhibition [3] -109% | activation [10] 2.33%

Cc1nc2ccccc2cc1OCc1ccc(F)cc1
inactive: inhibition [2] 6.3% | inhibition [3] 5.63% | inhibition [18] 70.5% | inhibition [8] -26.8%
active: inhibition [1] 61.5% | inhibition [17] 82.5% | inhibition [9] 38%

Cc1ccc(N/C=C/C(=O)c2ccccc2)cc1C
inactive: inhibition [1] 20.9% | inhibition [3] -55.2% | activation [10] 1.51% | activation [15] 8.78% | activation [16] 1.25%
active: inhibition [2] 13.8% | activation [11] 16.8%

From PubChem BioAssay
